# In PubChem BioAssay (NCATS):
# Results filed as inconclusive are left out. The source made the active and inactive calls. Unless noted, calls follow the shape of the dose curve; as a rule, active = well fitted inhibition curve with a large enough effect; inconclusive = small, poorly fitted or top-dose-only effect; inactive = no such curve, though single readings can be large or run the other way.
# Legend:
# [1] = Cell Proliferation Assay Versus the ED40515 IL2 Independent ATL cell lines (AID 1053194; calls by dose curve); conditions: ED40515 IL2-independent ATL cells
# In short: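 CellTiter-Glo luminescence, read after 15 min at RT, gave viability of IL-2-free ED40515 cells (1000/well, RPMI plus 5% FBS) following 48 h drug exposure at 37C. Control wells held DMSO or 9.2 uM bortezomib.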
# [2] = High-throughput drug toxicity screening in the BPDCN cell line Gen2.2 (AID 1224824; call rule not given here;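 also: cells exposed to compounds for 48 h before reading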); conditions: Gen2.2 BPDCN cells; at 45.8 µM (top of the series) unless noted
# In short: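 Readout is ATP luminescence from Gen2.2 cells after two days of drug exposure in serum-containing medium at 37 °C. Values express percent activity, with vehicle defining full signal and 9.2 uM bortezomib defining zero.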
# [3] = High-throughput drug toxicity screening in the BPDCN cell line Cal-1 (AID 1224825; call rule not given here); conditions: Cal-1 BPDCN cell viability, qHTS; at 45.8 µM (top of the series) unless noted
# In short: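 Percent activity derived from CellTiter-Glo luminescence, scaling DMSO to 100% and 9.2 uM final bortezomib to 0%. BPDCN Cal-1 cells (500/well, RPMI plus 10% FBS) incubated with compounds 48 hours at 37C before reading.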
# [4] = Cell Proliferation Assay Versus the ED40515 IL2 Dependent ATL cell lines (AID 1053195; calls by dose curve); conditions: ED40515 IL2-dependent ATL cells
# In short: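 CellTiter-Glo luminescence (15 min, RT) measured viability after 48 hours at 37C; cells were ED40515 +IL2, 1000/well, in phenol red-free RPMI with 5% FBS. Controls: DMSO and 9.2 uM bortezomib.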
# [5] = qHTS profiling of the MIPE4 collection as inhibitors of Plasmodium falciparum (HB3) proliferation (AID 743347; call rule not given here;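 also: plate controls were DMSO vehicle wells for no effect and artemisinin wells for full effect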); conditions: P. falciparum HB3 in erythrocytes, SYBR Green DNA, 72 h; at 28.5 µM (top of the series) unless noted
# In short: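 Parasite DNA was quantified by SYBR Green I fluorescence (ex 485, em 535 nm) after overnight lysis in saponin/Triton buffer at room temperature. Cultures at 0.3% parasitemia and 2.5% hematocrit were first exposed to compound for 72 h at 37 C; signals were normalised to artemisinin (0.29 uM) and vehicle wells.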
# [6] = qHTS assay for measurement of the activity of small molecule inhibitors on Zika virus induced Caspase-3 activity in human iPSC derived neural progenitor cells (hNPCs) (AID 1224857); conditions: hNPCs ZIKV-induced caspase-3/7, Caspase-Glo luminescence, 6 h; series mostly up to 45.7 µM; also: % of control where 0% means no effect; nearly all actives have a fitted effect of over 65% in size
# In short: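 Quantitative HTS format: human iPSC neural progenitors, 1 h compound pretreatment, ZIKV 2 FFU/cell for 6 h at 37 C. Percent inhibition derived from luminescent caspase-3/7 signal between uninfected and infected controls.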
# [7] = qHTS assay for measurement of the activity of small molecule inhibitors on Zika virus induced Caspase-3 activity in human astrocytoma cells (AID 1224859); conditions: SNB-19 ZIKV-induced caspase-3/7, luminescence, 6 h; series mostly up to 45.7 µM;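 also: plate controls were ZIKV-infected untreated cells for no effect and uninfected cells for full effect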
# In short: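 Readout is luminescence from Caspase-Glo 3/7 added after a 6 h ZIKV infection (2 FFU/cell) of compound-pretreated (1 h) SNB-19 cells; data expressed as % inhibition versus uninfected and infected wells.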
# [8] = qHTS Screen of the MIPE 4.0 Collection Against Ewings Sarcoma (RDES) (AID 1259252); conditions: RD-ES Ewing sarcoma viability, CellTiter-Glo, 48 h; series mostly up to 45.8 µM; also: nearly all actives have a fitted effect of over 35% in size; also: potency is read from the fitted curve at half-maximal effect
# In short: (§1)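 CellTiter-Glo luminescence after 48 h compound exposure (titration) gave viability; percent activity used DMSO-treated cells as no inhibition and medium-only wells as full inhibition. Cells grown in RPMI/5% FBS, dosed 4 h post-seeding.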
# [9] = qHTS Screen of the MIPE 4.0 Collection Against Ewings Sarcoma (TC71) (AID 1259253); conditions: TC71 Ewing sarcoma viability, CellTiter-Glo, 48 h; series mostly up to 45.8 µM; also: nearly all actives have a fitted effect of over 40% in size; also: potency is read from the fitted curve at half-maximal effect
# In short: as §1
# [10] = qHTS Screen of the MIPE 4.0 Collection Against Ewings Sarcoma (EW8) (AID 1259255); conditions: EW8 Ewing sarcoma viability, CellTiter-Glo, 48 h; series mostly up to 45.8 µM; also: nearly all actives have a fitted effect of over 35% in size; also: potency is read from the fitted curve at half-maximal effect;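 as to viability: 100% = DMSO-treated cells and 0% = medium-only wells without cells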
# In short: as §1
Compound,Potency [1],"cell viability, % of control (lower = more cytotoxic) [2]",viability (% of control) [3],Potency [4],"growth, % of control [5]",Potency [6],Potency [7],Potency [8],Potency [9],Potency [10]
CO[C@@H]1[C@H](N(C)C(=O)c2ccccc2)C[C@H]2O[C@]1(C)n1c3ccccc3c3c4c(c5c6ccccc6n2c5c31)C(=O)NC4,0.743 µM (active),21.1%,14.1%,–,–,–,–,–,–,–
CC(C)c1onc(-c2c(Cl)cccc2Cl)c1COc1ccc(/C=C/c2cccc(C(=O)O)c2)c(Cl)c1,33.2 µM (active),–,–,20.9 µM (active),–,–,–,–,–,–
CC1(C)SCCN(S(=O)(=O)c2ccc(OCC#CCO)cc2)[C@@H]1C(=O)NO,37.2 µM (active),80%,102%,23.5 µM (active),112%,inactive,inactive,inactive,13.2 µM (active),inactive
CNC(=O)c1ccccc1Sc1ccc2c(/C=C/c3ccccn3)n[nH]c2c1,16.6 µM (active),–,–,–,–,–,–,–,–,–
CCc1ccc(CCOc2ccc(CC3SC(=O)NC3=O)cc2)nc1 (stereo not given),23.5 µM (active),142%,100%,16.6 µM (active),63.3%,inactive,inactive,0.0148 µM (active),0.296 µM (active),inactive
O=S(=O)(N=Cc1c(O)ccc2ccccc12)c1cccs1,26.4 µM (active),98%,45.4%,20.9 µM (active),63.2%,inactive,inactive,0.105 µM (active),1.66 µM (active),7.43 µM (active)
COc1ccc(CCN2CCN(CCCc3ccccc3)CC2)cc1OC,7.43 µM (active),340%,64.5%,–,21.1%,inactive,inactive,inactive,–,–
CCCS(=O)(=O)Nc1ccc(F)c(C(=O)c2c[nH]c3ncc(Cl)cc23)c1F,13.2 µM (active),113%,17.1%,16.6 µM (active),71.8%,inactive,inactive,14.8 µM (active),18.7 µM (active),–
S=C(NCc1ccc2c(c1)OCO2)N1CCN(c2ncnc3c2oc2ccccc23)CC1,3.32 µM (active),387% [at 92.2 µM],56.7% [at 92.2 µM],0.0662 µM (active),30.4% [at 57.5 µM],inactive,inactive,1.91 µM (active),7.62 µM (active),4.81 µM (active)
Cn1c(=O)c(F)c(Nc2ccc(I)cc2F)c2c(=O)n(C[C@@H](O)CO)cnc21,26.4 µM (active),18%,33%,–,7.31%,inactive,inactive,–,inactive,inactive
NC(=O)c1ccc(-c2nc(-c3ccc4c(c3)OCCO4)c(-c3ccccn3)[nH]2)cc1,20.9 µM (active),607%,102%,–,12.9%,inactive,inactive,–,23.5 µM (active),–
CCOC(=O)N[C@@H]1CC[C@@H]2[C@@H](C1)C[C@H]1C(=O)O[C@H](C)[C@H]1[C@@H]2C=Cc1ccc(-c2cccc(F)c2)cn1,16.6 µM (active),14.3%,20%,–,5.21%,inactive,inactive,–,20.9 µM (active),–
CCN(CCCO)CCCOc1ccc2c(Nc3cc(CC(=O)Nc4cccc(F)c4)[nH]n3)ncnc2c1,26.4 µM (active),–,–,–,–,–,–,–,–,–
NC(=O)c1ccc(I)c([N+](=O)[O-])c1,16.6 µM (active),44.8%,40.1%,37.2 µM (active),96%,inactive,inactive,–,inactive,inactive
CS(=O)(=O)c1cccc(CNc2nc(Nc3ccc4c(c3)CCC(=O)N4)ncc2C(F)(F)F)c1,4.69 µM (active),13.6%,7.96%,3.32 µM (active),10.1%,inactive,inactive,20.9 µM (active),16.6 µM (active),13.2 µM (active)
CNC(=O)c1ccc(N2C(=S)N(c3ccc(C#N)c(C(F)(F)F)c3)C(=O)C2(C)C)cc1F,23.5 µM (active),185%,112%,16.6 µM (active),41.9%,inactive,inactive,–,inactive,inactive
Nc1nccc(-c2ccc3noc(-c4ccc(Cl)cc4)c3c2)n1,18.7 µM (active),68.4%,46.9%,23.5 µM (active),33.5%,–,inactive,5.9 µM (active),–,–
O=C(Nc1nc2ccccc2n1CCN1CCOCC1)c1cccc([N+](=O)[O-])c1,18.7 µM (active),43.3%,4.89%,10.5 µM (active),–,inactive,inactive,20.9 µM (active),23.5 µM (active),20.9 µM (active)
Cc1ccc2c(c1)C(=O)[C@@]1(O)CCN(c3ccccc3)C1=N2,13.2 µM (active),–,–,13.2 µM (active),–,–,–,–,–,–
C[C@@H]1CN(Cc2ccc(F)cc2)[C@@H](C)CN1C(=O)c1cc2c(C(=O)C(=O)N(C)C)cn(C)c2cc1Cl,37.2 µM (active),160%,70.3%,16.6 µM (active),47.5%,inactive,inactive,–,–,23.5 µM (active)
CCCCCCCc1ccc(CCc2cccc(O)c2C(=O)O)cc1,16.6 µM (active),161%,66.1%,–,81.6%,inactive,inactive,–,16.6 µM (active),–
CC1(C)CNc2cc(NC(=O)c3cccnc3NCc3ccncc3)ccc21,33.2 µM (active),230%,69.9%,–,30.1%,inactive,inactive,1.05 µM (active),2.35 µM (active),23.5 µM (active)
